NPSR antag: qHTS Assay for Antagonists of the Neuropeptide S Receptor: cAMP Signal Transduction; 220,000 compounds, 1% hits; AID 1461, 2008; Q6W5P4; CHO-NPSR cells, cAMP TR-FRET, antagonist mode; Potency, µM (series often up to 38.3 µM), inactives show at the highest dose activity change, negative = inhibition, actives largely listed as inhibitors; further: potency means the concentration at half of the fitted maximal effect; on the % scale 0 is the no-effect control and ±100 the full control effect; nearly all actives have a fitted effect of over 50% in size
Target sequence (Q6W5P4 whole entry, looked up): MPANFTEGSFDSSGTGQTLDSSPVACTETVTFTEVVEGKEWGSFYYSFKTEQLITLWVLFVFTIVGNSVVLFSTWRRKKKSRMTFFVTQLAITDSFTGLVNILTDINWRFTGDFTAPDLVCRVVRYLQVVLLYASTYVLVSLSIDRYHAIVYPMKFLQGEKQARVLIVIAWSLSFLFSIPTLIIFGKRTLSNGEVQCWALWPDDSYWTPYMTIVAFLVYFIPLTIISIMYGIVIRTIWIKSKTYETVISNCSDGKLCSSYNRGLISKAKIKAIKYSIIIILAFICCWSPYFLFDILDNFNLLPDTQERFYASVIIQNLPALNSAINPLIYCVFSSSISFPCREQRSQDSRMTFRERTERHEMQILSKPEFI
MBNL1-CUG inh: qHTS Assay for Inhibitors of MBNL1-poly(CUG) RNA binding; TR-FRET MBNL1-His/biotin-(CUG)12 binding, 665/545 ratio; 280,000 compounds, 0.036% hits; Muscleblind-like protein 1 (Homo sapiens), Q9NR56; Potency, µM (highest dose often 57.5 µM), for the others: top-dose activity change, negative = inhibition, usual class: inhibitors; active means well fitted inhibition curve with a large enough effect in the signal ratio, with a control signal flat, not every such curve was filed as active; inconclusive means small, poorly fitted or top-dose-only effect, or effect the other way, or a change in a side signal; inactive means no such curve, though single readings can be large or run the other way; the % refers to the signal ratio; further: potency means the concentration at half of the fitted maximal effect; on the % scale 0 is the no-effect control and ±100 the full control effect
Target sequence (Q9NR56 whole entry, looked up): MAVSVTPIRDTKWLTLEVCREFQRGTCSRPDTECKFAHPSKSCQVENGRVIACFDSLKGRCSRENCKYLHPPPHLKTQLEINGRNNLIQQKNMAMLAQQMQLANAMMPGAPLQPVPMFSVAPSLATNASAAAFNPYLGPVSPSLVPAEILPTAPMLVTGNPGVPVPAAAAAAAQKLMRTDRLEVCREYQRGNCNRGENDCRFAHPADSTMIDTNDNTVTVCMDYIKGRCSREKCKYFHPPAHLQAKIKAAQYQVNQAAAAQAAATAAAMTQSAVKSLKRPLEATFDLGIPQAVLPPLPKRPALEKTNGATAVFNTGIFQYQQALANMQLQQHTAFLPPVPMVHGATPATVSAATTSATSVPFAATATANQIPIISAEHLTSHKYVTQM
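TR-FRET between His-tagged MBNL1 and biotin-(CUG)12 RNA, detected with Tb anti-His antibody (0.055 ng/ul) and streptavidin-XL665 (5 nM), 60 min at room temperature. Compounds titrated 92 nM to 58 uM; 665/545 nm ratio normalized to buffer and complex controls.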
Lamin A splicing: qHTS Assay for Modulators of Lamin A Splicing; Potency, µM (top dose mostly 46.1 µM), for the others: at the top dose ratio change, negative = inhibition, usual class: inhibitors; 200,000 compounds, 0.01% hits; HeLa LMNA splicing GFP/RFP minigene ratio, 48 h; AID 1487, 2009; active means well fitted inhibition curve with a large enough effect in the signal ratio, with a control signal flat, not every such curve was filed as active; inconclusive means small, poorly fitted or top-dose-only effect, or effect the other way, or a change in a side signal; the % refers to the signal ratio; further: potency means the concentration at half of the fitted maximal effect; on the % scale 0 is the no-effect control and ±100 the full control effect
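S3 HeLa stable clones carrying a lamin A-EGFP splicing minigene plus DsRed2 were seeded at 600 cells/well in Opti-MEM with 2% FBS, pin-dosed and incubated 48 h at 37°C. Acumen cytometry (488 nm) gave the GFP/RFP total-intensity ratio.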
HTT ATP protect: qHTS Multiplex Assay to Identify Dual Action Probes in a Cell Model of Huntington: Cytoprotection (ATP); 230,000 compounds, 0.14% hits; PC12 HTT-Q103 induced, cytoprotection, ATP luminescence, 40 h; AID 1471, 2008; Potency, µM (top dose mostly 56.4 µM), for the others: cytoprotection (ATP increase), hits mostly activators; further: potency means the concentration at half of the fitted maximal effect; % of control where 0% means no effect; nearly all actives have a fitted effect of over 45% in size
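Readout: ATPlite luminescence (ATP level). Model: stable PC12, inducible Htt exon1 Q103-GFP. Inducer: tebufenozide, 100 nM final. Compounds: dose series. No G418 in medium.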
CBFb-RUNX1 inh: qHTS Assay for Compounds Blocking the Interaction Between CBF-beta and RUNX1 for the Treatment of Acute Myeloid Leukemia | Potency, µM (highest dose often 59.8 µM), for the others: at the highest dose activity, negative = inhibition, most hits filed as inhibitors | Runt-related transcription factor 1 (Homo sapiens) + Core-binding factor subunit beta … | AlphaScreen CBFb-His/RUNX1-biotin binding, biochemical | 230,000 tested, under 10 active; further: % of control where 0% means no effect
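AlphaScreen binding: CBFb-His and RUNX1-biotin (30 nM each) preincubated 20 min, compound added for 15 min, then nickel and streptavidin beads for 90 min, all at room temperature. Disruption of the interaction by any mechanism counts as activity.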
HttQ103 aggreg: qHTS Multiplex Assay to Identify Dual Action Probes in a Cell Model of Huntington: Aggregate Formation (GFP); PC12 HttQ103-GFP aggregates, Acumen cytometry, 40 h; Potency, µM (doses to about 46.1 µM), inactives show at the top dose activity change, negative = inhibition, actives largely listed as inhibitors; 220,000 compounds, 1.1% hits; AID 1688, 2009; further: potency means the concentration at half of the fitted maximal effect; on the % scale 0 is the no-effect control and ±100 the full control effect; nearly all actives have a fitted effect of over 60% in size
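PC12/HTTQ103-GFP, ecdysone-inducible; teb 100 nM; cpd qHTS titration; GFP aggregates read on laser cytometer, Ex 488/Em 500-530 nm.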
Numbers without * were called inactive; ? = inconclusive; · = no result shown; [ ] = another dose, or the depositor's remark. This is a sample that favours compounds with a hit; in the whole collection about 1.1% have one here. Unless noted, the call rests on the fitted dose curve; in most records, active means well fitted curve in the direction sought with a large enough effect; inconclusive means small, poorly fitted or top-dose-only effect, or another doubt; inactive means no such curve, though single readings can be large; an effect the other way counts as inactive or inconclusive.

SMILES	NPSR antag	MBNL1-CUG inh	Lamin A splicing	HTT ATP protect	CBFb-RUNX1 inh	HttQ103 aggreg
COc1ccccc1CNCC(O)Cn1c2ccccc2c2ccccc21 (configuration not stated)	?	?	?	17%[0.074 µM]	-18%	-3%
CCn1c(=O)c(C(=O)Nc2nc3ccccc3[nH]2)c(O)c2ccccc21	3.2µM*	-12%	?	-35%	?	10µM*
COc1ccc(C(=O)c2c(C)c3ccccc3n2CC(O)CNC(C)C)cc1 (configuration not stated)	1%	-5%[11.5 µM]	?	·	21%	22µM*
CN(C)c1ncnc2c1ncn2C1OC(CO)C(O)C1O (configuration not stated)	-8%[46.1 µM]	-5%	?	-103%	-8%	4.5µM*
COc1ccc(C(=O)NNC(=S)NC(=O)c2ccco2)cc1	-25%[46.1 µM]	5%	-22%	-46%	-19%	20µM*
Brc1ccc2ncnc(NCc3ccco3)c2c1	3%[46.1 µM]	-1%	?	-11%	-5%	8.9µM*
c1ccc(CCNc2ncnc3nc[nH]c23)cc1	10%[46.1 µM]	-3%	-4%	-27%[0.074 µM]	5%	11µM*
CC(=O)N1N=C(c2ccco2)CC1c1cccs1 (configuration not stated)	-5%[46.1 µM]	26%	2%	5%[10 µM]	-21%	?
CCOC(=O)c1ccc(NC(=S)NCCC2=CCCCC2)cc1	-33%	?	?	-2%[10 µM]	-3%	-5%
Cc1ccc(CN2C(=O)CCSc3ccc(Cl)cc32)cc1	-22%[46.1 µM]	-2%	-4%	10%	4%	18%
COc1ccccc1-c1ccc(SCc2cccc(C)c2)nn1	-44%	·	·	?	1%	22µM*
COc1ccc(C(=O)C(CCC(CNC(C)(C)C)C(=O)c2ccc(OC)cc2)CNC(C)(C)C)cc1 (configuration not stated)	23%	-10%	?	·	-3%	18µM*
CCCCNc1nc(C)nc2c1nc(-c1ccccc1)n2C1CCN(Cc2ccccc2)C1 (configuration not stated)	·	·	·	-30%	7%	·
CC(C)(C)c1ccc(CSc2nnc(-c3ccccn3)n2Cc2ccco2)cc1	?	-7%	-13%	6%	1%	14µM*
O=C(NC1(O)C(=O)c2ccccc2C1=O)c1c(Cl)cccc1Cl	3%	?	·	-3%[10 µM]	1%	-8%[9.22 µM]
COc1cc(OC)nc(-n2ncc(Br)c(Br)c2=O)n1	6.3µM*	8%[11.5 µM]	?	·	2%	4.5µM*
CCN1CCc2c(sc(NC(=O)Nc3ccc(Cl)c(Cl)c3)c2C(N)=O)C1	-14%	-1%	?	·	?	11µM*
C=CC(=O)OCCOCCOC(=O)C=C	·	·	·	-195%	10%[21.7 µM]	·
O=C(NCc1cccnc1)/C(=C/c1ccc(-c2cccc(Cl)c2)o1)S(=O)(=O)c1ccccc1	5µM*	-2%	?	-87%	-10%	?
CCCCc1c(C)nc2ccc(Br)cc2c1SCCC#N	-47%	?	?	-16%[10 µM]	7%	?
Cc1ccc2nc(NC(=O)CN3CCOCC3)sc2c1	-2%[46.1 µM]	-11%	11%	-23%	23%	3.2µM*
COc1ccc2[nH]c(=O)c(CN(Cc3ccco3)C(c3nnnn3Cc3ccccc3)C(C)C)cc2c1 (configuration not stated)	?	1%	?	15%	-11%	18%[9.22 µM]
COc1ccccc1NC(=O)N1CCN(c2cc(-c3ccccc3)nc3ncnn23)CC1	-21%[46.1 µM]	-20%	?	?	1%	10µM*
Cc1cc(O)c(-c2cc(C(=O)Nc3cccnc3)[nH]n2)cc1C	-11%	·	·	1%[10 µM]	10%	5%[9.22 µM]
CCCCc1nn2c(=O)cc(COC(=O)CNC(=O)c3ccccc3C)nc2s1	·	·	8%[46 µM]	·	·	·
SMILES	NPSR antag	MBNL1-CUG inh	Lamin A splicing	HTT ATP protect	CBFb-RUNX1 inh	HttQ103 aggreg
[Cu].[O-]/N=C1/C(=[OH+])Nc2ccccc21.[O-]Nc1c(O)[nH]c2ccccc12	·	·	·	-4%[10 µM]	·	·
O=C(NNC(=O)c1ccc2ccccc2c1O)c1cccs1	·	12%	·	·	·	·
O=C(c1cccc(S(=O)(=O)N2CCCC2)c1)c1cccc(S(=O)(=O)N2CCCC2)c1	-16%[46.1 µM]	-5%	?	-9%[10 µM]	4%	11µM*
CCOC(=O)c1[nH]c(=O)[nH]c1CSc1nc(C)cc(C)n1	1%[46.1 µM]	-9%	-9%	-9%	3%	-7%
CN(C)c1ccc(CNC(=O)CN2C(=O)CCn3nc(-c4cn(C)c5ccccc45)cc32)cc1	·	·	-12%[46 µM]	·	·	·
Clc1cccc(NCc2nnc3n2CCCCC3)c1	27%	-1%	·	4µM*	3%	-6%
CN(C)S(=O)(=O)c1ccc2c(c1)nc(CCC(=O)NCc1ccc(Cl)cc1)n2C	-8%	-3%	·	0.63µM*	-1%	?
Oc1cccc2ccc(Nc3ccccn3)nc12	-6%[46.1 µM]	3%	?	-95%[10 µM]	·	3.5µM*
C=CC[n+]1c(-c2ccccc2)csc1NC(C)(C)C	-7%	-4%	5%[46 µM]	18%[10 µM]	-3%	-10%
COn1c(C)c(C(C)=O)c2c3no[n+]([O-])c3ccc21	-9%[46.1 µM]	1%	5%	-12%	6%	-25%
CS(=O)(=O)c1ccc2nc(NC(=O)CCS(=O)(=O)c3ccccc3)sc2c1	·	9%	·	·	·	·
CNC(=O)[C@@H]1O[C@@H](n2cnc3c(N)ncnc32)[C@@H](O)[C@H]1O	·	·	·	-12%[1.9 µM]	·	·
Cc1cccc(NC(=S)NNc2ncc(C(F)(F)F)cc2Cl)c1	11%	-5%	?	22%[10 µM]	-9%	?
O=C(N/N=C/c1ccc([N+](=O)[O-])o1)c1ccc(O)cc1	13µM*	?	?	·	2%	6%
Cc1nc(N2CCN(c3ccccn3)CC2)c2c(C)c(C(=O)Nc3ccc(Br)cc3C)sc2n1	·	2%	·	·	·	·

High-throughput results as filed in PubChem.
